# From PubChem BioAssay AID1159580 (chemical genetic matrix, 2015)
# Out of some 5,500 compounds screened, about 2,000 (36%) were called active. Roughly 18% stayed inconclusive and do not appear here. This is one part of the list. A number with no mark means an inactive call. Rule as the data show it: active = normalized growth mostly below about 0.91 (no sharp cut-off); inconclusive = no clear call, values can overlap the other calls; inactive = mostly above about 0.92.
# Test: chemical genetic growth profiling, strain panel (AID 1159580);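 also: tested at 20 µM; growth read once vehicle control cultures reached saturation at 30 °C; 1 = growth at the plate median or of vehicle wells; lower values mean less growth of the strain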
# Settings: S. cerevisiae deletion strains, growth OD
# [1] = locus YAL040C, strain CLN3, hits give low values
# [2] = locus YCL061C, strain MRC1 (second series), hits give low values
# [3] = locus YDR363W, strain ESC2, hits give low values
# [4] = locus YER002W, strain NOP16, hits give low values
# [5] = locus YGR078C, strain PAC10, hits give low values
# [6] = locus YGR229C, strain SMI1, hits give low values
# [7] = locus YMR307W, strain GAS1, hits give low values
# [8] = locus YNL153C, strain GIM3, hits give low values
# [9] = locus YNL175C, strain NOP13, hits give low values
# [10] = locus YNL197C, strain WHI3, hits give low values
# [11] = locus YNL224C, strain SQS1, hits give low values
# [12] = locus YOR083W, strain WHI5 (second series), hits give low values
# [13] = locus YDR150W, strain NUM1, hits give low values
Compound,normalized growth [1],normalized growth [2],normalized growth [3],normalized growth [4],normalized growth [5],normalized growth [6],normalized growth [7],normalized growth [8],normalized growth [9],normalized growth [10],normalized growth [11],"normalized growth (locus YNL322C, strain KRE1, hits give low values)",normalized growth [12],normalized growth [13],"normalized growth (locus YNL128W, strain TEP1, hits give low values)","normalized growth (locus YPL055C, strain LGE1, hits give low values)"
C[C@H](Cc1ccc2c(c1)OC(C(=O)O)(C(=O)O)O2)NC[C@H](O)c1cccc(Cl)c1,1.02,1.01,0.998,0.992,1.01,1.01,1.02,0.967,1,0.987,1,1,0.985,,,
CC(Cc1ccc(OCC(=O)O)cc1)NCC(O)c1cccc(Cl)c1 (stereo not given),0.97,,,1.01,1.01,1.02,,,0.984,0.979,0.99,,0.977,0.182 (active),1.02,
CN(C(=O)Cc1ccc(Cl)c(Cl)c1)C(CN1CCCC1)c1cccc(OCC(=O)O)c1 (stereo not given),0.998,0.995,0.961,0.992,,,0.989,1.01,0.995,0.997,0.99,,0.999,1,,1.01
